For experiment [1], the target named is Estrogen receptor (Homo sapiens) (UniProt P03372). In words: NVS_NR_hER: NovaScreen (NVS) Nuclear Receptor Binding Assay for human Estrogen Receptor (ER) (AID 2283348). A digest of the protocol:
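Cell-free MCF7-derived ER preparation, specific radioligand displaced by test compound, read by scintillation counting 18 h post-dosing. Duplicate single-point 25 uM screen, then concentration-response confirmation; DMSO baseline.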

Experiment [2] deals with mouse Estrogen Receptor alpha (Era), Esr1 (gene 13982) (UniProt P19785). In words: NVS_NR_mERa: NovaScreen (NVS) Nuclear Receptor Binding Assay for mouse Estrogen Receptor alpha (Era) (AID 2283378).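 Note: hit means loss of bound radioligand signal relative to DMSO.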 A digest of the protocol:
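Cell-free radioligand competitive displacement binding, read by filter-based scintillation counting 18 h after dosing. Primary screen run in duplicate at 25 uM, actives retested in concentration series; loss of signal versus DMSO.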

Experiment [3] can be described thus: TOX21_p53_BLA_p2_viability: Viability Assessment in the Tox21 HCT-116 p53 Agonism Beta-lactamase Assay, Phase 2 (AID 2283591).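 Note: actives lower the ATP signal meaning cytotoxicity.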 A digest of the protocol:
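Cytotoxicity readout: CellTiter-Glo ATP luminescence, 30 min at room temperature, after the beta-lactamase read. Cells were HCT116 exposed 16 h at 37C to compounds pin-transferred at 217-fold dilution from DMSO stocks.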

Experiment [4] can be described thus: TOX21_p53_BLA_p3_viability: Viability Assessment in the Tox21 HCT-116 p53 Agonism Beta-lactamase Assay, Phase 3 (AID 2283593).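 Note: cells exposed to compound for 16 h before reading.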 The essentials: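 Cellular ATP was quantified by CellTiter-Glo luminescence, read after 30 min at room temperature. Beforehand, HCT116 cells (4000/well) received compound 5 h post-seeding, 217-fold diluted from DMSO, then incubated 16 h at 37C.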

The target in experiment [5] is Cellular tumor antigen p53 (Homo sapiens) (UniProt P04637). In words: TOX21_p53_BLA_p3_ratio: Tox21 HCT-116 p53 Agonism Beta-lactamase Assay, Ratio, Phase 3 (AID 2283596). The essentials:
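Cells were seeded at 4000/well, rested 5 h at 37C, then dosed with DMSO compound solutions (217-fold dilution) for 16 h. CCF4-AM substrate was loaded for 2 h at room temperature, and the 460/530 nm emission ratio was fitted for gain of signal versus DMSO.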

The nature of experiment [6]: TOX21_p53_BLA_p4_viability: Viability Assessment in the Tox21 HCT-116 p53 Agonism Beta-lactamase Assay, Phase 4 (AID 2283597).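 Note: hits lower the luminescence signal meaning cytotoxicity.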 The essentials:
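4000 HCT116 cells per well; 5 h attachment; compounds from DMSO, 217-fold dilution; 16 h at 37C. Then CCF4-AM, 2 h RT, followed by CellTiter-Glo, 30 min RT, luminescence. Decrease = cytotoxicity.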

For experiment [7], the target named is Cellular tumor antigen p53 (Homo sapiens) (UniProt P04637). As to the kind of experiment: TOX21_p53_BLA_p5_ratio: Tox21 HCT-116 p53 Agonism Beta-lactamase Assay, Ratio, Phase 5 (AID 2283599). A digest of the protocol: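 Beta-lactamase reporter ratio (blue 460 nm over green 530 nm, 405 nm excitation) after 2 h CCF4-AM loading, in HCT-116 cells exposed 16 h at 37 C to compounds pinned at 217-fold dilution. Increases relative to DMSO baseline scored.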

A short description of experiment [8]: TOX21_p53_BLA_p5_viability: Viability Assessment in the Tox21 HCT-116 p53 Agonism Beta-lactamase Assay, Phase 5 (AID 2283600). The essentials: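 Decreased CellTiter-Glo luminescence denotes lost viability. Exposure: 16 h at 37C, 5% CO2, with compounds from DMSO stocks diluted 217-fold in wells of 4000 cells.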
The target of experiment [9] is Cellular tumor antigen p53 (Homo sapiens) (UniProt P04637). As to the kind of experiment: TOX21_p53_BLA_p2_ratio: Tox21 HCT-116 p53 Agonism Beta-lactamase Assay, Ratio, Phase 2 (AID 2283592). The essentials: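 First, HCT116 reporter cells settle for 5 h at 37C. Next, DMSO compound solutions are pinned in (217-fold dilution) and left 16 h. Finally, CCF4-AM substrate is loaded 2 h at room temperature and the 460/530 nm ratio read.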

Experiment [10] deals with Bile acid receptor (Homo sapiens) (UniProt Q96RI1). In words: NVS_NR_hFXR_Agonist: NovaScreen (NVS) Nuclear Receptor Binding Assay for human Farnesoid X Receptor Agonism (FXR) (AID 2283347). A digest of the protocol: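 Agonist-mode FXR assay read by time-resolved FRET 1 h after compound addition, using isolated human receptor protein without cells. Duplicate 25 uM single-point primary screen, concentration series for confirmed actives; DMSO as baseline.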

The target in experiment [11] is Cellular tumor antigen p53 (Homo sapiens) (UniProt P04637). In words: TOX21_p53_BLA_p4_ratio: Tox21 HCT-116 p53 Agonism Beta-lactamase Assay, Ratio, Phase 4 (AID 2283601). The essentials: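 Signal is the blue/green (460nm/530nm) ratio of cleaved versus uncleaved CCF4-AM substrate, read after 2 h substrate loading. Cells were HCT116 carrying the p53-responsive beta-lactamase reporter, dosed 16 h at 37C, 5% CO2; CellTiter-Glo measured in parallel.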

The nature of experiment [12]: CCTE_Harrill_HTTr_Viability_MCF7: CCTE's 6-hour Cell Viability Assessment for the High-Throughput Transcriptomics (HTTr) Platform, in MCF-7 cells cultured in DMEM + 10% fetal bovine serum, Harrill Lab (AID 2284010; active = hit-call score of the fitted dose curve at least 0.9, where 1 is the maximum; inactive = score below 0.9). A digest of the protocol: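 PI exclusion, high-content imaging; 8-pt dilution series, 6 h exposure; bidirectional fit vs DMSO (neg. ctrl/baseline); gain of signal = loss of membrane integrity.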

Experiment [13] can be described thus: CCTE_Harrill_HTTr_Apoptosis_MCF7: CCTE's 6-hour Apoptosis Assessment for the High-Throughput Transcriptomics (HTTr) Platform, in MCF-7 cells cultured in DMEM + 10% fetal bovine serum, Harrill Lab (AID 2284011; active = hit-call score of the fitted dose curve at least 0.9, where 1 is the maximum; inactive = score below 0.9). A digest of the protocol:
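MCF-7 cells in DMEM + 10% FBS exposed 6 h to chemicals over an eight-point dilution series. Caspase-3/7 activation imaged by high-content CellEvent Green staining; fitted bidirectionally versus DMSO.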

For experiment [14], the target named is bovine Gamma-Aminobutyric Acid Type A Receptor BDZ, alpha 1 site (GABARa1), GABRA1 (gene 780973) (UniProt P08219). As to the kind of experiment: NVS_LGIC_bGABARa1: NovaScreen (NVS) Ligand-Gated Ion Channel Assay for bovine Gamma-Aminobutyric Acid Type A Receptor BDZ, alpha 1 site (GABARa1) (AID 2283321). A digest of the protocol:
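Bovine cortex membrane preparation, benzodiazepine site on GABA-A alpha1; specific radioligand displacement read after 0.75 h by filtration and scintillation. Screen at 25 uM, then singleton titrations up to 50 uM; DMSO baseline.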

Experiment [15] is described as follows: ATG_M_32_XSP2: Attagene TRANS-FACTORIAL Multi-Species (XSP2) HepG2 Assay for M19 Transcription Factor (Internal Marker) (AID 2283826). The essentials: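 HepG2 cells transiently transfected with GAL4-UAS reporter units; XSP2 panel included 3 nM 6-alpha-fluorotestosterone and 1.5 nM norgestrel for androgen receptor stimulation. Reporter mRNA read 24 h post-dosing by RT-PCR/capillary electrophoresis; fitted upward versus DMSO.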

In experiment [16] the target is rat Gamma-Aminobutyric Acid Type A Receptor BDZ, alpha 6 site (GABARa6), Gabra6 (gene 29708) (UniProt P30191). As to the kind of experiment: NVS_LGIC_rGABARa6: NovaScreen (NVS) Ligand-Gated Ion Channel Assay for rat Gamma-Aminobutyric Acid Type A Receptor BDZ, alpha 6 site (GABARa6) (AID 2283339). The essentials: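 Actives from a 25 uM duplicate screen were retested in concentration series (max 50 uM). Specific radioligand displacement from rat cerebellar membranes was counted by filter-based scintillation at 1 h; DMSO served as baseline.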

The target in experiment [17] is Norway rat Vesicular Monoamine Transporter (VMAT2), neurotransmitter transporter, Slc18a2 (gene 25549) (UniProt Q01827). In words: NVS_TR_rVMAT2: NovaScreen (NVS) Transporter Assay for Norway rat Vesicular Monoamine Transporter (VMAT2), neurotransmitter transporter (AID 2283376).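 Note: actives lower the bound radioligand signal below the DMSO level.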 A digest of the protocol:
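Using rat forebrain membranes, specific radioligand binding to VMAT2 was measured by filtration and scintillation counting after 1 hour. Chemicals screened at 25 uM in duplicate, actives retested in concentration series, DMSO baseline.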

A short description of experiment [18]: ACEA_ER_AUC_viability: ACEA Biosciences xCELLigence Real-Time Cell Analysis on Estrogen Receptor Agonism for Viability (AID 2283782).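 Note: hit means loss of impedance signal meaning reduced cell growth or viability.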 The essentials:
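Viability endpoint: reduced impedance area under the curve relative to DMSO, recorded by real-time electrode sensing over ~80 h of continuous exposure. Duplicate plates of T47D in hormone-depleted medium; eight concentrations, 1:4 dilutions, 100 uM maximum.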

Consider 13 compounds from PubChem BioAssay (EPA / NIEHS).

Records with an inconclusive call do not appear. Calls of active or inactive are those of the source. Rule for the calls, unless noted: active = hit-call score of the fitted dose curve at least 0.9, where 1 is the maximum; inconclusive = response in the unintended direction; inactive = score below 0.9.

Usually AC50 stands for the midpoint of the concentration-response curve, whichever way the signal moves.

Sequence of Estrogen receptor (Homo sapiens) (P03372 whole entry, looked up): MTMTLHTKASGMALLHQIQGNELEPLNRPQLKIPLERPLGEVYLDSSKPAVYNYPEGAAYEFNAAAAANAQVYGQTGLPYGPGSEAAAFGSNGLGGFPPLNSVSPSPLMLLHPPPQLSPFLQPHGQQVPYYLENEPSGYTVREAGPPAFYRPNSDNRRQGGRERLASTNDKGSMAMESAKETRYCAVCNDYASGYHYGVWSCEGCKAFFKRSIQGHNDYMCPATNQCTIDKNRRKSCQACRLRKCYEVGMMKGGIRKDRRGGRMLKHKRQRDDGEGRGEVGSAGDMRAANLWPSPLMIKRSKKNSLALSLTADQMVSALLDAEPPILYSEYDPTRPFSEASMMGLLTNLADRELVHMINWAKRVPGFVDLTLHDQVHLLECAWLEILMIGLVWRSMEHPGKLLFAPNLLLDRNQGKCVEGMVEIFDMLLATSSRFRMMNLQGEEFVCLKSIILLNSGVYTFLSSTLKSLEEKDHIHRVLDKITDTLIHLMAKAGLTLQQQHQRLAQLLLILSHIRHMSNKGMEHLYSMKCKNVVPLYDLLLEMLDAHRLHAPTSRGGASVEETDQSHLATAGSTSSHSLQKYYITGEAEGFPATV
Sequence of mouse Estrogen Receptor alpha (Era), Esr1 (gene 13982) (P19785 whole entry, looked up): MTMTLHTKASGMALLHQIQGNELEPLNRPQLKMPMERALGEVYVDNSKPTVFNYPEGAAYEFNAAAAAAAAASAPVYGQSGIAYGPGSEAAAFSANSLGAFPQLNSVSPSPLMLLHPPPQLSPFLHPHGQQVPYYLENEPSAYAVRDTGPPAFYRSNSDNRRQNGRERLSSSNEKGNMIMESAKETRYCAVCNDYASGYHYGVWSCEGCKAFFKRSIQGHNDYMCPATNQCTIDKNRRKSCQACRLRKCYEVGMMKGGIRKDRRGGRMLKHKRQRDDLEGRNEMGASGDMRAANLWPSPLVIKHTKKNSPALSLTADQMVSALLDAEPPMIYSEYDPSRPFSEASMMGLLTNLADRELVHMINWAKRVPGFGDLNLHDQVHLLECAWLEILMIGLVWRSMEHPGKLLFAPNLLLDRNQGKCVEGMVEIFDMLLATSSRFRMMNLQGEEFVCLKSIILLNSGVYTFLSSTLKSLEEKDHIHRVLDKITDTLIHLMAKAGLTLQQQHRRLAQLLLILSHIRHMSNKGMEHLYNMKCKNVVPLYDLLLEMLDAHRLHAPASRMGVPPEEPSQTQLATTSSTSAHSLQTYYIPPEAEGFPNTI
Sequence of Cellular tumor antigen p53 (Homo sapiens) (P04637 whole entry, looked up): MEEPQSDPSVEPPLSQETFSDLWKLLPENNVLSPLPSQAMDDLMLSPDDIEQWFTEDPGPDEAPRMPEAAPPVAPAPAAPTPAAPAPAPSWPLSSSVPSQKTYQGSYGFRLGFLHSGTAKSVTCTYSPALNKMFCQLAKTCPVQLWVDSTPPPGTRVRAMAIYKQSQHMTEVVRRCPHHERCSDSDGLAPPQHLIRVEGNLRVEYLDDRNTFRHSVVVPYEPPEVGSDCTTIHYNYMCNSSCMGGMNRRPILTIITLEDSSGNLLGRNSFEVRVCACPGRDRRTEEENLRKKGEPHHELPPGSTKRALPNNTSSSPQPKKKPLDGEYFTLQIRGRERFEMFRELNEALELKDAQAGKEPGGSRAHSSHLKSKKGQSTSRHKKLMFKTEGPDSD
Sequence of bovine Gamma-Aminobutyric Acid Type A Receptor BDZ, alpha 1 site (GABARa1), GABRA1 (gene 780973) (P08219 whole entry, looked up): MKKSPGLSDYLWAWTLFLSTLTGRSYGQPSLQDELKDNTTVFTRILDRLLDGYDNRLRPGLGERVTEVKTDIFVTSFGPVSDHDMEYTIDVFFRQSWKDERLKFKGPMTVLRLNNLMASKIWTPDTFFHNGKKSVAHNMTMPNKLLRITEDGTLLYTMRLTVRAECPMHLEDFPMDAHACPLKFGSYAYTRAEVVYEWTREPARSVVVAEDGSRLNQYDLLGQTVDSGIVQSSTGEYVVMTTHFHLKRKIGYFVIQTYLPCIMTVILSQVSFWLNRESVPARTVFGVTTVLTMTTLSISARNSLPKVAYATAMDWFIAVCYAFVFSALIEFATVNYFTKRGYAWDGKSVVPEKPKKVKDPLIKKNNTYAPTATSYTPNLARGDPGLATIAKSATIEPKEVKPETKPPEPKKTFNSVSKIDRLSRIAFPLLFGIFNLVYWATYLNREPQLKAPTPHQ
Sequence of Norway rat Vesicular Monoamine Transporter (VMAT2), neurotransmitter transporter, Slc18a2 (gene 25549) (Q01827 whole entry, looked up): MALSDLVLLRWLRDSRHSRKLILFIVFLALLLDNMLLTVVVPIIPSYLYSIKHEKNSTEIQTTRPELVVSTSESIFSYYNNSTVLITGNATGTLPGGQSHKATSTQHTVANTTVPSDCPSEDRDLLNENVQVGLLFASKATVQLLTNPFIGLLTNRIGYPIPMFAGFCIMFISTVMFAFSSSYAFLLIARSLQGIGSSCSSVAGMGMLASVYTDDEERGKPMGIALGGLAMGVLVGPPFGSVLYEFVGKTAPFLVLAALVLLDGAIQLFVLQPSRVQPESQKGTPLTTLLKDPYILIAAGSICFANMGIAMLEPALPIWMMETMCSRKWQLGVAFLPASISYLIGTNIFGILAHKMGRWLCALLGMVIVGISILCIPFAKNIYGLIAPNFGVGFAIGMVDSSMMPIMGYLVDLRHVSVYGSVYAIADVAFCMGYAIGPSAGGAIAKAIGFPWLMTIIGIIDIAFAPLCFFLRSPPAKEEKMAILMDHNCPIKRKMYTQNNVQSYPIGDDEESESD
Sequence of Bile acid receptor (Homo sapiens) (Q96RI1 whole entry, looked up): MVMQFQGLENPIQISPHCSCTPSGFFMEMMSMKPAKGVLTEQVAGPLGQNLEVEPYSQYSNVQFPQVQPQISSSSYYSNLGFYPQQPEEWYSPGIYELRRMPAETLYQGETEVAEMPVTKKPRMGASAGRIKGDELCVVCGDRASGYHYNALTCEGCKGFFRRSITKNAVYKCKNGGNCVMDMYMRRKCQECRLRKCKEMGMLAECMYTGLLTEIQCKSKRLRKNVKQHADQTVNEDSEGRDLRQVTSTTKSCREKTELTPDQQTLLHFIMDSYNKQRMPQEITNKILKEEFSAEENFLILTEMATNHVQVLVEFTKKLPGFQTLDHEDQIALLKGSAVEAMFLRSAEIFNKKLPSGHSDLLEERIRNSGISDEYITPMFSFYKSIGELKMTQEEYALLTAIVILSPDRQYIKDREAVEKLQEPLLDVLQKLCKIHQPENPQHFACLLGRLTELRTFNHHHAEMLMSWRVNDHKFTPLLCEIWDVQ
Sequence of rat Gamma-Aminobutyric Acid Type A Receptor BDZ, alpha 6 site (GABARa6), Gabra6 (gene 29708) (P30191 whole entry, looked up): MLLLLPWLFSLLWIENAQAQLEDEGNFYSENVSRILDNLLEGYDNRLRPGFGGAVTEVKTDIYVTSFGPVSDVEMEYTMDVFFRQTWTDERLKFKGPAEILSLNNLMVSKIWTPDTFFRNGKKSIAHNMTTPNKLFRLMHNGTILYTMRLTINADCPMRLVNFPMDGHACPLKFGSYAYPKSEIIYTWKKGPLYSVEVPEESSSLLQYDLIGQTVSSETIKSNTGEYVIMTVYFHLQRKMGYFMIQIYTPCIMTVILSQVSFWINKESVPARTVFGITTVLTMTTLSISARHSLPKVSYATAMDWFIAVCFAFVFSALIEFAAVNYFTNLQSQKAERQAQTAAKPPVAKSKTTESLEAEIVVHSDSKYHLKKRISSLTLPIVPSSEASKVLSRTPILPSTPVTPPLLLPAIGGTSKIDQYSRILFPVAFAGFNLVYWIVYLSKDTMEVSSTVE

On to `CC(C)OC(=O)C(O)(c1ccc(Cl)cc1)c1ccc(Cl)cc1`, for which the compound was called inactive in experiment [1], in experiment [2], in experiment [4], in experiment [5] and in experiment [8]. Besides, the concentration at half-maximal activity (AC50) in experiment [3] was 70.6 µM (active); in [6] it was 67.4 µM (active); in [7], 66.6 µM (active).

Take `CSc1ccc(C(=O)C(C)(C)N2CCOCC2)cc1`: the AC50 in [1] was 25 µM (active). Further, the result in [2], in experiment [3], in experiment [9], in [4], in [6] and in experiment [7] was inactive. The result in [8] was inactive.

Turning to `CCN(CCC#N)c1ccc(N=Nc2c(Cl)cc([N+](=O)[O-])cc2Cl)cc1`, in experiment [10], the call was inactive.

Consider `OC(c1ccc(F)cc1)(c1cncnc1)c1ccccc1Cl` (stereo not given), for which the AC50 in experiment [1] was 21.2 µM (active). Moreover, the outcome in [2], in experiment [6], in experiment [11], in experiment [12] and in experiment [13] was inactive.

For `C#C[C@]1(O)CC[C@H]2[C@@H]3CCC4=CC(=O)CC[C@@H]4[C@H]3CC[C@@]21CC`, the AC50 in experiment [14] was 2.23 µM (active). Also, in experiment [15], the call was inactive.

`CCN(CC)c1c([N+](=O)[O-])cc(C(F)(F)F)c(N)c1[N+](=O)[O-]`: the compound was called inactive in [1], in [3], in experiment [9], in [5], in experiment [6] and in experiment [8]. Besides, the outcome in [11] was inactive.

With `CCOc1ccc2[nH]cc(C(=O)NCc3ccccc3)c(=O)c2n1`, the compound was classed as inactive in [14]. For the same compound, in experiment [16], the AC50 is 0.215 µM (active).

Regarding `[Hg+2].[I-].[I-]`, in experiment [1], the call was inactive. Also, the AC50 in experiment [3] was 35.4 µM (active); in experiment [9], 54.2 µM (active); in experiment [4], 70.1 µM (active); in experiment [5], 72.1 µM (active); in experiment [6], 18.4 µM (active); in [7], 73.7 µM (active). Besides, the AC50 in experiment [8] was 57.5 µM (active); in experiment [11] it was 33 µM (active).

Regarding `CCCCOC(=O)[C@@H](C)Oc1ccc(Oc2ccc(C(F)(F)F)cn2)cc1`, the compound was called inactive in experiment [10].

Regarding `Nc1ccc(Oc2cccc(Oc3ccc(N)cc3)c2)cc1`, in experiment [17], the compound was called inactive.

For the compound `NC(=O)N1c2ccccc2C=Cc2ccccc21`, the compound was called inactive in experiment [14] and in [16].

Consider `CCCN(CCC)c1c([N+](=O)[O-])cc(S(C)(=O)=O)cc1[N+](=O)[O-]`, for which the compound was classed as inactive in experiment [1]. The AC50 in experiment [18] is 50 µM (active).

With `COC(=O)OC`, in [17], the call was inactive.
